# Laboratory results: ChEMBL document CHEMBL1157539, “Thousands of chemical starting points for antimalarial lead identification” (Nature, 2010)
# Key:
# Format in all cases: functional
# Plasmodium falciparum [1] = assay: GSK_TCMDC: Inhibition of Plasmodium falciparum 3D7 in whole red blood cells, using parasite LDH activity as an index of growth. Test compounds present at 2uM
# Plasmodium falciparum [2] = assay: GSK_TCMDC: Inhibition of Plasmodium falciparum Dd2 in whole red blood cells, using parasite LDH activity as an index of growth. Test compounds present at 2uM
# HepG2 = assay: GSK_TCMDC: Percent inhibition of human HepG2 cell line. Test compounds present at 10uM.
SMILES,Inhibition (Plasmodium falciparum [1]) [%],Inhibition (Plasmodium falciparum [2]) [%],Inhibition (HepG2) [%]
COCCNC(=O)C(CNC(=O)c1ccc2c(c1)OCO2)NC(=O)c1ccc(-c2ccccc2)cc1 (configuration not stated),90,3,14
O=C(NCCCCCN1CCC(c2c[nH]c3ccccc23)CC1)Nc1ccc(I)cc1,100,0,51
O=[N+]([O-])c1ccc(/C=N/Nc2cc(-c3ccccc3)nc3ccccc23)o1,93,49,48
CCNc1cc(C)nc(Nc2ccc(NC(=O)C3CCCC3)cc2)n1,99,69,13
COCCNCc1cccc(-c2ccc(CNC3CCN(Cc4ccccc4)CC3)cc2)c1.O=C(O)C(F)(F)F,100,97,34
COc1ccc(OCCCN2CCCCC2)cc1S(=O)(=O)c1ccc(OCc2ccc(C(F)(F)F)cc2)cc1.Cl,94,8,52
COc1ccc2nccc([C@@H](O)CN3CCC(NCCOc4cccc(F)c4F)CC3)c2c1.O=C(O)C(=O)O,100,85,9
Cc1noc(C)c1-c1ccc2c(Nc3ccccc3C(C)(C)C)c(C(=O)NCc3ccc(OC(C)C)cc3)cnc2c1.Cl,100,98,0
CC(=O)N1N=C(c2ccc(Cl)cc2)Sc2c1nc(-c1ccccc1)n2C(C)=O,100,81,0
COc1ccc(-c2ccc(NC(=O)c3ccc(F)cc3)cc2)cc1CN1CCCN(C)CC1.O=C(O)C(F)(F)F,98,35,29
Cc1ccccc1Nc1nc(NCc2ccccc2)nc2ccccc12,88,35,39
CNC(=O)c1cnc(Nc2ccc(OCC(O)CN(C)C)cc2)nc1Nc1cccc(OC)c1.O=C(O)C(F)(F)F (configuration not stated),100,97,31
Cc1cc(NC2CCN(CC3CCCCC3)C2)nc(Nc2ccc(Cl)cc2)n1 (configuration not stated),98,83,26
Cc1cccc2nc(-c3ccc(-c4ccc(NC(=O)Nc5ccc(Cl)cc5)cc4)s3)[nH]c12,100,100,78
O=C(NC1CCCCC1)N(Cc1ccc(-c2ccc(CNC3CCCC3)cc2)cc1)C1CCN(Cc2ccccc2)CC1.O=C(O)C(F)(F)F,99,86,31
CCN1CCC(N(Cc2ccc(-c3ccc(C(F)(F)F)cc3)cc2)C(=O)Cn2c(SCc3ccc(F)cc3)nc(=O)c3c2CCC3)CC1.O=C(O)C(O)C(O)C(=O)O,90,96,46
CCCOC(=O)C1=C(C)NC2=C(C(=O)CC(c3ccc(OC)c(OC)c3)C2)C1c1cccc(O)c1 (configuration not stated),100,99,0
COc1ccc2nccc(NC(=O)N3CCC(NCc4cc5c(F)ccc(F)c5[nH]4)CC3)c2n1.O=C(O)C(=O)O,99,40,6
Fc1cccc(Nc2nc(NCc3ccc(OCc4ccccc4)cc3)nc(Nc3cccc(F)c3)n2)c1,84,14,5
CCOC(=O)c1cnc2c(OC)cc(OC)c(Cl)c2c1Nc1cccc(C)c1,95,20,0
Cn1nc(-c2cccc(CNC3CCc4ccccc43)c2)c2cnc(NC3CCCC3)nc21 (configuration not stated),100,23,14
O=C(NC1CCCCC1)N(Cc1cccc(-c2cccc(CNC3CCCC3)c2)c1)C1CCN(Cc2ccccc2)CC1.O=C(O)C(F)(F)F,96,90,64
CC(C)[C@H](NC(=O)c1ccc(O)c(-c2ccc(Cl)c(Cl)c2)c1)C(=O)NCCN1CCOCC1,95,44,0
O=C(NCCCN1CCC(N2CCCCC2)CC1)c1ccc(N2CCOc3ccccc32)s1,100,12,37
O=C(Nc1cccc(N2CCC(NCCCc3ccncc3)CC2)c1)c1cccc(C(F)(F)F)c1,96,50,11
Cc1cccc2nc(-c3ccc(-c4cccc(NC(=O)c5cncn5C)c4)s3)[nH]c12,100,16,13
COc1ccc2nccc([C@@H](O)CN3CCC(NC[C@H](Cc4ccccc4)NC(=O)OC(C)(C)C)CC3)c2c1.O=C(O)C(=O)O,98,86,18
CN1CCN(CC(=O)Nc2cccc(-c3cccc(-c4nc5cc(C(F)(F)F)ccc5[nH]4)c3)c2)CC1,100,98,26
CCc1ccc(N2C(=O)C3C(Cc4ccc(OC(C)(C)C)cc4)NC4(C(=O)N(Cc5ccccc5)c5ccc(F)cc54)C3C2=O)cc1 (configuration not stated),96,49,9
